Screening data: PubChem, several laboratories
The list is not random: actives were taken first. Their share in the collection is about 2.6%.
TLR9-MyD88 inh – blocks human TLR9 binding to MyD88 | Q9NR96+Q99836 | 340,000 tested, 0.21% active | inhibition, % at 4.98 µM | CHO BLA complementation TLR9-MyD88, CCF4 FRET ratio;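 active = inhibition above the mean over all tested compounds plus 3 SD, cut at about 21% in these data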;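 note: 0% = DMSO only wells and 100% = clavulanate BLA inhibitor control wells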
ABHD5-PLIN5 inh – ABHD5-PLIN5 protein interaction inhibition | Split G. princeps luciferase complementation, luminescence, 4 h | inhibition, % at 4 µM | 360,000 tested, 0.78% active | AID 602281;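 active = inhibition above the mean inhibition across every tested compound plus 3 SD, cut at about 22% in these data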;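 note: 0% = DMSO only wells and the 100% control is not disclosed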
TLR4 MyD88 comp – blocks binding of human TLR4 to MyD88 | O00206+Q99836 | HeLa CL3-4 TLR4/MyD88 BLA complementation, FRET ratio | inhibition, % at 8.4 µM | 200,000 tested, 0.18% active | AID 861; in the data active = inhibition above about 25%;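 note: 0% = vehicle and 100% = reference inhibitor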
PRMT1 inh – inhibitors of human PRMT1. Q99873. recombinant PRMT1, activity-based probe fluorescence polarization. inhibition, % at 2.79 µM. 370,000 tested, 1.3% active;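 active = inhibition above about 21% made by adding two undisclosed values, limit read from the data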
Target sequence (Q99873 whole entry, looked up): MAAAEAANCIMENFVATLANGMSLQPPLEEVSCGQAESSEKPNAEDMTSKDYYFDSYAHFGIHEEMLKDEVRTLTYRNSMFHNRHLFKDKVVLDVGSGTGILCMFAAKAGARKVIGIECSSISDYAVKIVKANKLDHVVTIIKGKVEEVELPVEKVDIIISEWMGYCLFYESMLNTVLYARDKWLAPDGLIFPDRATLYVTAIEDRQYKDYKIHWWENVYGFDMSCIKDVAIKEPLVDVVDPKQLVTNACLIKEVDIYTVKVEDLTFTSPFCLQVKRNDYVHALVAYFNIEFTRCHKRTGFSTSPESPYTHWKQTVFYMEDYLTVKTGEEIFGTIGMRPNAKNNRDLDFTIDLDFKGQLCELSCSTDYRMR
NOD2 RIPK2 PPI – NOD2-RIPK2 protein interaction inhibition. O43353. CHO BLA complementation NOD2-RIPK2, CCF4 ratio. inhibition, % at 4.98 µM. 360,000 tested, 0.38% active. AID 624267; in the data active = inhibition above about 21%;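 note: 0% = vehicle only and 100% = reference blocker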
Exocytosis inh – blocks lytic granule exocytosis; AID 651702; inhibition, % at 10 µM; TALL-104 LAMP-1 surface exposure, flow cytometry; cells stimulated with thapsigargin and PMA; 360,000 tested, 0.66% active;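 active = inhibition above about 55%, limit read from the data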
PRMT1 confirm – PRMT1 (human) inhibition, FP confirmation. shares compounds with PRMT1 inh. recombinant His-PRMT1, activity-based probe fluorescence polarization. 3,300 tested, 42% active. inhibition, % at 2.79 µM;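 active = mean inhibition across replicates above the hit cutoff derived for the earlier primary screen, cut at about 22% in these data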
The depositor's hits bear a star; · = not tested or not shown.

SMILES	TLR9-MyD88 inh	ABHD5-PLIN5 inh	TLR4 MyD88 comp	PRMT1 inh	NOD2 RIPK2 PPI	Exocytosis inh	PRMT1 confirm
O=C1/C(=C\c2ccco2)SC(=S)N1C1CCS(=O)(=O)C1 (stereo not given)	·	-16	·	25*	-6	-1	2
Cc1cccc(C)c1NC(=O)[C@@H]1CC(=O)O[C@@H]1c1ccccc1	·	·	·	2	·	·	·
CC(C)C[C@H]1COc2c(Cl)cccc2S(=O)(=O)N1Cc1ccc(F)cc1F	·	·	·	1	·	·	·
O=C(NCCc1ccccc1Cl)[C@@H]1CCCN1C(=O)[C@@H](NS(=O)(=O)c1ccc(F)cc1F)c1ccccc1	·	·	·	-5	·	·	·
COc1ccc(S(=O)(=O)N2CCOCC2)cc1NC(=O)CSc1nnc(C2CC2)n1C1CC1	7	-8	·	40*	-4	-3	0
CN1C(=O)c2cc(NC(=O)C3CCCCC3)ccc2OC[C@H]2O[C@@H](CC(=O)NC3CCCC3)CC[C@H]21	·	·	·	-4	·	·	·
CCn1c(SCC(=O)NCCc2ccccc2)nc2sc3c(c2c1=O)CCN(C)C3	-3	3	·	5	0	7	·
O=C1CSC(=S)N1/N=C/c1ccc(C(F)(F)F)cc1	13	-12	·	17	-6	-6	·
COc1cccc(C=NNC(=O)CSc2nc3ccccc3[nH]2)c1O	·	·	·	-8	·	·	·
Cc1ccc(-c2nc3s/c(=C\c4ccco4)c(=O)n3n2)cc1	-3	-3	-16	28*	3	-4	1
COc1ccc2c3c(ccc2c1)C(=O)/C(=C/O)CC3	4	-3	·	30*	-6	-3	24*
Cc1ccc(S(=O)(=O)NN=CC=CC=NNS(=O)(=O)c2ccc(C)cc2)cc1	0	-6	·	39*	-2	0	44*
Cc1ccc(/C=C2\CCOC2=O)cc1	-10	1	·	7	-4	-10	·
C=CCNc1nnc(SC2CC(=O)N(c3ccc(OCCC)cc3)C2=O)s1 (stereo not given)	-5	10	0	67*	-3	66*	66*
CC(C)(C)OC(=O)N[C@@H](Cc1ccccc1)c1nnc(S(=O)(=O)Cc2ccccc2)o1	·	·	14	54*	·	·	21
CCCCN=Cc1sc2ccc(OCC)cc2c1O	-4	-8	0	30*	1	0	32*
C[C@H]1[C@H](c2ccccc2)Oc2cccc(NCCc3ccccc3)c2S(=O)(=O)N1Cc1ccc(F)cc1	·	·	·	-3	·	·	·
O=C(CCN1CCC(c2ccccc2)C1)c1ccc2c(c1)OCCO2 (stereo not given)	3	9	0	36*	0	33	19
Cc1ccc(OCc2nc3ccccc3n2C(C(=O)Nc2c(C)cccc2C)C2CC2)cc1 (stereo not given)	·	-5	·	1	-8	18	·
Clc1cccc(N2CCN(c3nnnn3-c3ccccc3)CC2)c1	-6	10	-9	-2	-4	3	·
CN(C)c1ccc(N2C(=O)CC(Sc3ccccc3C(=O)O)C2=O)cc1 (stereo not given)	4	-4	3	82*	-5	37	43*
CSc1cnn(Cc2ccccc2)c(=O)c1SCc1ccccc1	-10	-2	2	74*	6	-2	6
COC(=O)C1CN(Cc2ccccc2)CCS(=O)(=O)N1Cc1ccccc1F (stereo not given)	·	·	·	-3	·	·	·
O=C1CC(NCc2ccc3c(c2)OCO3)C(=O)N1CCc1ccccc1 (stereo not given)	10	5	3	44*	1	-1	15
COc1cc(CNc2ccc3[nH]c(=O)[nH]c3c2)ccc1OCc1ccc(C)cc1	-10	7	·	35*	-24	6	8
SMILES	TLR9-MyD88 inh	ABHD5-PLIN5 inh	TLR4 MyD88 comp	PRMT1 inh	NOD2 RIPK2 PPI	Exocytosis inh	PRMT1 confirm
O=C(O)c1ccc(/C=C2\SC(=S)N(NC(=O)c3ccccc3[N+](=O)[O-])C2=O)cc1	6	-1	·	29*	-8	-7	1
Cc1ccc(/C=C/C(=O)N2CCN(c3ncccn3)CC2)o1	-3	20	6	50*	1	14	36*
CC(=O)NC1=NC(=O)/C(=C/c2cn(C(C)=O)nc2-c2ccccc2)S1	3	-32	-17	31*	-6	-1	27*
COc1ccccc1C/C(N)=N/OC(=O)c1cccc([N+](=O)[O-])c1	-12	1	-1	3	-2	1	·
CC(=O)N(C(C)=O)N1C(=O)c2cccc3c(N4CCOCC4)ccc(c23)C1=O	4	-2	9	28*	-14	1	7
COc1cccc(NC(=O)CSc2ccc(-c3ccco3)nn2)c1	-3	12	·	42*	3	0	4
COC(=O)c1cc(S(=O)(=O)N2CCN(C(C)=O)CC2)cn1C	·	·	·	-4	·	·	·
CCCN(CC1CC1)C(=S)NC(=O)c1ccccc1C	-1	1	·	1	-9	18	·
NC(=O)C1CCN(C2CC(=O)N(Cc3cccs3)C2=O)CC1 (stereo not given)	-2	4	-1	74*	-8	3	0
COC(=O)c1cc(N2CCN(C)CC2)nc2ccccc12	-11	5	-13	83*	-8	0	5
COc1ccc(N2C(=O)CC(Sc3nc4ccccc4s3)C2=O)cc1OC (stereo not given)	-7	5	-13	26*	-7	0	23*
Cc1ccc(CN2CCSc3ccc(C(=O)NC4CCN(Cc5ccccc5)CC4)cc32)cc1	-8	4	10	2	1	32	·
Cc1ccc(NNC(=O)c2ccno2)cc1Cl	-4	-4	·	-8	0	1	·
CC(C)N1C(=O)S/C(=C/c2ccc3c(c2)n(C)c(=O)n3C)C1=O	-4	0	2	-2	2	0	·
O=C(CSCc1ccco1)Nc1cc(C(F)(F)F)ccc1N1CCOCC1	3	2	7	66*	1	-2	40*
Nc1cccc2cc(S(=O)(=O)O)ccc12	3	-11	·	34*	1	14	17
CC(C)[C@H](NC(=O)C1CCCC1)C(=O)N1CCC[C@H]1C(=O)NCc1ccccc1	·	·	·	-4	·	·	·
O=C(NC1CCCC1)C1CSCCS(=O)(=O)N1Cc1ccc(F)cc1 (stereo not given)	·	·	·	1	·	·	·
CC(=O)Nc1ccc(S(=O)(=O)NCCC(=O)NCCOc2ccccc2)cc1	5	-5	·	-1	-4	-2	·
COc1ccccc1C(=O)N1CCN(c2ccc(N3CCOCC3)nn2)CC1	-1	-7	·	38*	8	7	-5
